According to PubChem BioAssay (NCI):
The panel holds about 83,000 compounds, 20% with a hit somewhere; the sample as a whole holds those more often.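 Each cell line was grown in a 96-well plate and treated with one concentration of compound for 48 hours. Values below 10 were considered active.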 The source made the active and inactive calls.

Legend:
Test in all cases: NCI-60 one-dose screen, 48 h (100 = growth as untreated, 0 = no growth, -100 = all killed)
Conditions in all cases: 10 µM unless noted
HCT-15 colon = tested on: HCT-15 colon
HT29 colon = tested on: HT29 colon
SNB-75 CNS = tested on: SNB-75 CNS
SNB-19 CNS = tested on: SNB-19 CNS
U251 CNS = tested on: U251 CNS
PC-3 prostate = tested on: PC-3 prostate
SK-MEL-5 melanoma = tested on: SK-MEL-5 melanoma
UACC-62 melanoma = tested on: UACC-62 melanoma
LOX IMVI melanoma = tested on: LOX IMVI melanoma
SK-MEL-28 melanoma = tested on: SK-MEL-28 melanoma
SK-MEL-2 melanoma = tested on: SK-MEL-2 melanoma
EKVX NSCLC = tested on: EKVX NSCLC
SN12C renal = tested on: SN12C renal
UO-31 renal = tested on: UO-31 renal
TK-10 renal = tested on: TK-10 renal
ACHN renal = tested on: ACHN renal
CAKI-1 renal = tested on: CAKI-1 renal
A498 renal = tested on: A498 renal
CCRF-CEM leukemia = tested on: CCRF-CEM leukemia
MOLT-4 leukemia = tested on: MOLT-4 leukemia

Compound	growth (HCT-15 colon)	growth (HT29 colon)	growth (SNB-75 CNS)	growth (SNB-19 CNS)	growth (U251 CNS)	growth (PC-3 prostate)	growth (SK-MEL-5 melanoma)	growth (UACC-62 melanoma)	growth (LOX IMVI melanoma)	growth (SK-MEL-28 melanoma)	growth (SK-MEL-2 melanoma)	growth (EKVX NSCLC)	growth (SN12C renal)	growth (UO-31 renal)	growth (TK-10 renal)	growth (ACHN renal)	growth (CAKI-1 renal)	growth (A498 renal)	growth (CCRF-CEM leukemia)	growth (MOLT-4 leukemia)
COc1ccc2c(c1)[n+]([O-])c(C(=O)/C=C/C=C(\Cl)c1cc(OC)c(OC)c(OC)c1)c(C)[n+]2[O-]	95.4% (inactive)	101% (inactive)	-26% (active)	55.9% (inactive)	8.58% (active)	93% (inactive)	121% (inactive)	68.2% (inactive)	41.7% (inactive)	99.1% (inactive)	47.2% (inactive)	85.6% (inactive)	78.1% (inactive)	107% (inactive)	89.2% (inactive)	44.7% (inactive)	79.1% (inactive)	96.6% (inactive)	99.8% (inactive)	96.1% (inactive)
Cc1c(-n2nnc(-c3nc4ccccc4s3)c2N)c(=O)n(-c2ccccc2)n1C	98.3% (inactive)	100% (inactive)	83.1% (inactive)	99.9% (inactive)	101% (inactive)	98.2% (inactive)	99.6% (inactive)	93.3% (inactive)	93.1% (inactive)	111% (inactive)	107% (inactive)	101% (inactive)	108% (inactive)	73.9% (inactive)	109% (inactive)	100% (inactive)	87% (inactive)	112% (inactive)	107% (inactive)	98.3% (inactive)
COC(C(=O)[C@@H](O)[C@@H](C)O)[C@@H]1Cc2cc3cc(O[C@H]4C[C@@H](O[C@H]5C[C@@H](O)[C@H](O)C(C)O5)[C@H](O)C(C)O4)cc(O)c3c(O)c2C(=O)[C@H]1O[C@H]1C[C@@H](O[C@H]2C[C@@H](O[C@H]3C[C@@H](OC)[C@H](O)C(C)O3)[C@@H](O)C(C)O2)[C@H](O)C(C)O1 (stereo not given in full)	102% (inactive)	34.9% (inactive)	35.7% (inactive)	40.1% (inactive)	26.5% (inactive)	42.5% (inactive)	14.6% (inactive)	0.169% (active)	17.8% (inactive)	30.7% (inactive)	33.2% (inactive)	68.4% (inactive)	33% (inactive)	64.5% (inactive)	59.5% (inactive)	53.6% (inactive)	73.5% (inactive)	-5.04% (active)	68.9% (inactive)	48.2% (inactive)
CCN(CC)c1nc(SCc2ccccc2Cl)ncc1C	96.4% (inactive)	107% (inactive)	97.8% (inactive)	96.4% (inactive)	92.6% (inactive)	89.9% (inactive)	83.8% (inactive)	81.2% (inactive)	95.9% (inactive)	118% (inactive)	118% (inactive)	101% (inactive)	96.7% (inactive)	102% (inactive)	117% (inactive)	108% (inactive)	88.8% (inactive)	91.2% (inactive)	92.7% (inactive)	105% (inactive)
Brc1ccc(-n2cc(-c3nn[nH]n3)c(-c3cccs3)n2)cc1	95.3% (inactive)	113% (inactive)	92.5% (inactive)	90.9% (inactive)	93% (inactive)	98.9% (inactive)	101% (inactive)	92.7% (inactive)	101% (inactive)	103% (inactive)	101% (inactive)	90.5% (inactive)	88.9% (inactive)	63.7% (inactive)	104% (inactive)	89.4% (inactive)	91.1% (inactive)	81.5% (inactive)	103% (inactive)	101% (inactive)
O=C(O)/C(=C\c1ccc(Cl)cc1)c1ccc(Cl)cc1	86.9% (inactive)	93.6% (inactive)	74.2% (inactive)	103% (inactive)	91.9% (inactive)	89.8% (inactive)	96.4% (inactive)	94.3% (inactive)	95.2% (inactive)	95.9% (inactive)	90.3% (inactive)	94.3% (inactive)	90.4% (inactive)	77.7% (inactive)	106% (inactive)	95.2% (inactive)	70.8% (inactive)	94.9% (inactive)	96.5% (inactive)	50% (inactive)
CNC(=O)c1c(NC(=O)c2ccc(C(F)(F)F)cc2)sc2c1CCC(=O)C2	-54.1% (active)	5.12% (active)	-17.4% (active)	2.58% (active)	-12.8% (active)	-30.9% (active)	-71.6% (active)	-29.1% (active)	1.51% (active)	4.24% (active)	-12.1% (active)	9.76% (active)	5.31% (active)	-94.3% (active)	34.2% (inactive)	-20.3% (active)	-32.9% (active)	-12.5% (active)	-5.31% (active)	2.28% (active)
COC(=O)[C@H]1CCCN1C[C@@H](O)CN1C(=O)/C(=C\c2cc(OC)c(OC)c(OC)c2)c2ccccc21	98% (inactive)	110% (inactive)	86% (inactive)	95.9% (inactive)	87.3% (inactive)	91.4% (inactive)	103% (inactive)	95.2% (inactive)	97.2% (inactive)	123% (inactive)	94.3% (inactive)	104% (inactive)	98.2% (inactive)	82.1% (inactive)	102% (inactive)	105% (inactive)	93.1% (inactive)	113% (inactive)	93.9% (inactive)	81.6% (inactive)
O=C(Nc1nn(-c2ccc(Cl)cc2Cl)nc1-c1ccccc1)c1ccccc1	97.1% (inactive)	94.1% (inactive)	85.7% (inactive)	105% (inactive)	93.6% (inactive)	84.3% (inactive)	110% (inactive)	84.9% (inactive)	82.5% (inactive)	104% (inactive)	106% (inactive)	113% (inactive)	98.9% (inactive)	67.6% (inactive)	117% (inactive)	94.8% (inactive)	85.1% (inactive)	116% (inactive)	95.9% (inactive)	83.5% (inactive)
Cn1cc(-c2csc(-c3c[nH]c4ccc(Br)cc34)n2)c2cnccc21	-78.9% (active)	-70% (active)	-95.8% (active)	-85.5% (active)	-85.8% (active)	-79.5% (active)	-67.7% (active)	-90.6% (active)	-92.7% (active)	-93.6% (active)	-65.7% (active)	-78.3% (active)	-87.2% (active)	-96.3% (active)	-83.9% (active)	-98.6% (active)	-97% (active)	-97.3% (active)	-39% (active)	-58.3% (active)
C1=C(N2CCCC2)CCC1	104% (inactive)	103% (inactive)	93.2% (inactive)	111% (inactive)	99.4% (inactive)	77.8% (inactive)	95.5% (inactive)	103% (inactive)	97.4% (inactive)	110% (inactive)	112% (inactive)	95.2% (inactive)	98.1% (inactive)	73.5% (inactive)	121% (inactive)	111% (inactive)	79.1% (inactive)	109% (inactive)	106% (inactive)	96.6% (inactive)
CCOC(=O)c1cc(C(=O)c2cc(OC)c(OC)c(OC)c2)n2ccc(-c3ccncc3)cc12	99.4% (inactive)	91.5% (inactive)	88.8% (inactive)	94.4% (inactive)	93.2% (inactive)	75.2% (inactive)	82.8% (inactive)	98.4% (inactive)	99% (inactive)	110% (inactive)	86.5% (inactive)	101% (inactive)	97.8% (inactive)	70.3% (inactive)	100% (inactive)	99.8% (inactive)	84.5% (inactive)	85.6% (inactive)	90% (inactive)	115% (inactive)
O=C(Nc1nc2ccc(F)cc2s1)c1cccnc1Nc1ccc(Cl)cc1	29% (inactive)	30.1% (inactive)	62.2% (inactive)	26.4% (inactive)	21.6% (inactive)	14% (inactive)	5.56% (active)	28.4% (inactive)	48.3% (inactive)	61.9% (inactive)	54.4% (inactive)	9.81% (active)	17.9% (inactive)	56.2% (inactive)	27.4% (inactive)	38.8% (inactive)	20.2% (inactive)	17.9% (inactive)	5.11% (active)	16.6% (inactive)
CN(Cc1ccc(C(F)(F)F)cc1)CC(O)C(=O)Nc1ccc(Cl)cc1 (stereo not given)	-15.4% (active)	1.26% (active)	24.6% (inactive)	31.4% (inactive)	-82.3% (active)	22% (inactive)	8.39% (active)	29.7% (inactive)	-85.4% (active)	85.8% (inactive)	-48.1% (active)	12.6% (inactive)	-67.6% (active)	12.6% (inactive)	24.3% (inactive)	-3.15% (active)	-59.6% (active)	-4.42% (active)	-27.4% (active)	-20.9% (active)
